# Compound activity deposited in PubChem BioAssay by National Center for Advancing Translational Sciences (NCATS).
# Most compounds without a hit are left out; they make up all but 1.8% or so of the library.
# TCR activator – activates T cell receptor signaling; primary human leukocytes, anti-CD3, IL-2 HTRF, 48 h; Potency, µM (doses to about 9.22 µM), for the others: top-dose activation of IL-2 secretion, usual class: activators; 330,000 tested, under 10 active; AID 504894; further: % of control where 0% means no effect
#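 Human primary leukocytes + a-CD3 beads + cpd, 48 hr; IL-2 in supernatant by HTRF (ex 320nm / em 665nm). No co-stimulatory signal supplied.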
# GRP78 ERSR act – ER stress response induction in glioma | 420,000 compounds, 0.02% hits | Potency, µM, for the others: at the highest dose activation, usual class: activators | U87-MG GRP78 promoter luciferase reporter, 16 h | AID 602332; further: potency means the concentration at half of the fitted maximal effect; series mostly up to about 76 µM; % of control where 0% means no effect; nearly all actives have a fitted effect of over 35% in size
#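 Stably transfected U87-MG glioma cells carrying a GRP78-based luciferase sensor; 16 h compound incubation. Luminescence end-point read 10 min after Bright-Glo addition at room temperature.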
# A-T KAP1 phos – potential ataxia-telangiectasia treatment. AID 485349. 320,000 compounds, 0.19% hits. Potency, µM (highest dose often 57.5 µM), inactives show top-dose activation, usual class: activators. F2112 A-T fibroblasts, KAP-1 phosphorylation AlphaLISA; neocarzinostatin DNA damage 30 min before lysis; further: potency means the concentration at half of the fitted maximal effect; % of control where 0% means no effect; nearly all actives have a fitted effect of over 45% in size
#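 hTERT-immortalized A-T patient fibroblasts (F2112), 500 cells/well in OPTI-MEM, 1% FBS, got compounds for 60 min, then NCS for 30 min at 37C. Lysates were then assayed for phospho-KAP-1 by AlphaLISA (anti-pKAP1 donor, anti-KAP1 acceptor beads), 6 hr at 25C.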
# ClpP mod – qHTS Assay for Activators of ClpP; ATP-dependent Clp protease proteolytic subunit (Bacillus subtilis (strain 168)), P80244; AID 651965, 2013; Potency, µM (doses to about 57.5 µM), for the others: at the top dose activity change, negative = active; 340,000 compounds, 1.9% hits; purified B. subtilis ClpP, FRET peptide cleavage, 20 min; active means well fitted falling curve with a large enough effect; inconclusive means small, poorly fitted or top-dose-only effect; inactive means no such curve, though single readings can be large or run the other way; further: potency means the concentration at half of the fitted maximal effect; the source files actives as falling curves though it sought activators and does not explain the sign; nearly all actives have a fitted effect of over 65% in size
# Target sequence (P80244 whole entry, looked up): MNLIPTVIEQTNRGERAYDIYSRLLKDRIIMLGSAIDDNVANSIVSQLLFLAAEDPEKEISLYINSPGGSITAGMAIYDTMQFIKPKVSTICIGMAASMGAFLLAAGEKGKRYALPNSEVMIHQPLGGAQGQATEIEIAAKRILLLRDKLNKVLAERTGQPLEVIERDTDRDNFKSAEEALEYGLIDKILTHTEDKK
#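 Purified B. subtilis ClpP, 10 microg/mL final in Tris/HCl pH8 with KCl, BSA, glycerol and Tween-20, cleaved an Abz/nitrotyrosine-quenched decapeptide. Fluorescence (ex 320, em 430) was read at 0 and 20 min at room temperature. Delta was normalized to 5.8 microM ADEP and DMSO/no-enzyme controls.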
# MBNL1 CUG block – blocks human MBNL1 binding to CUG repeat RNA; Potency, µM (top dose mostly 57.5 µM), without a hit: top-dose activity change, negative = inhibition, hits mostly inhibitors; Q9NR56; 280,000 compounds, 0.036% hits; TR-FRET MBNL1-His/biotin-(CUG)12 binding, 665/545 ratio; active means well fitted inhibition curve with a large enough effect in the signal ratio, with a control signal flat, not every such curve was filed as active; inconclusive means small, poorly fitted or top-dose-only effect, or effect the other way, or a change in a side signal; inactive means no such curve, though single readings can be large or run the other way; the % refers to the signal ratio; further: potency means the concentration at half of the fitted maximal effect; on the % scale 0 is the no-effect control and ±100 the full control effect
# Target sequence (Q9NR56 whole entry, looked up): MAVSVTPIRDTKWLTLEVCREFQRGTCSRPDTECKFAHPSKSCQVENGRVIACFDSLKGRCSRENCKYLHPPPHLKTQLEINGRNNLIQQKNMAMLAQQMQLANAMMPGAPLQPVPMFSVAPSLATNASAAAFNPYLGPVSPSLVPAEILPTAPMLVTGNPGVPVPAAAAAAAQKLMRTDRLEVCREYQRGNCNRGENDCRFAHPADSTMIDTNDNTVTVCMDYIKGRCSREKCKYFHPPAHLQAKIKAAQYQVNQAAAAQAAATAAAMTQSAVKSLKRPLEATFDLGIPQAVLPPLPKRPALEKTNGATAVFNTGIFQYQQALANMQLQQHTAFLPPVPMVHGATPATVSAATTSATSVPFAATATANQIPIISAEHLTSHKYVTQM
#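 Compound titration spanned 92 nM–58 uM against the MBNL1-His/biotin-(CUG)12 complex. After 60 min at room temperature with 5 nM streptavidin-XL665 and 0.055 ng/ul terbium anti-His, ratiometric 665/545 nm emission (Ex 340 nm) normalized to controls.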
# Mito fusion yeast – inhibitors of mitochondrial division or activators of mitochondrial fusion; S. cerevisiae fusion-defective mutant growth rescue, CellTiterGlo 48 h; Potency, µM (doses to about 46.1 µM), without a hit: at the highest dose growth rescue (activation), most hits filed as activators; 320,000 compounds, 0.23% hits; AID 485298; further: potency means the concentration at half of the fitted maximal effect; % of control where 0% means no effect; nearly all actives have a fitted effect of over 45% in size
#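 S. cerevisiae fusion-defective temperature-sensitive mutants (e.g. fzo1-1, mgm1-5) grown 48 h at 37C in YPEG (ethanol/glycerol non-fermentable) medium with 23 nl compound per well; growth rescue read as CellTiterGlo luminescence.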
# Starred values were filed as active, the others as inactive; ? = inconclusive; . = not tested or not shown; [ ] = dose if it differs, or a comment. Unless noted, the call rests on the fitted dose curve; in most records, active means well fitted curve in the direction sought with a large enough effect; inconclusive means small, poorly fitted or top-dose-only effect, or another doubt; inactive means no such curve, though single readings can be large; an effect the other way counts as inactive or inconclusive.
SMILES,TCR activator,GRP78 ERSR act,A-T KAP1 phos,ClpP mod,MBNL1 CUG block,Mito fusion yeast
Cc1[nH]c(=O)[nH]c1C(=O)CCCCC(=O)O,-3%[46.1 µM],-3%,-1%,-2%,0.089µM*,-6%
COc1ccc2c(=O)cc(C(=O)O)oc2c1,-6%,-4%,0%,.,-7%,4%
CC(O)COCC1OC2OC3C(COCC(C)O)OC(OC4C(COCC(C)O)OC(OC5C(COCC(C)O)OC(OC6C(COCC(C)O)OC(OC7C(COCC(C)O)OC(OC8C(COCC(C)O)OC(OC1C(OCC(C)O)C2OCC(C)O)C(OCC(C)O)C8OCC(C)O)C(OCC(C)O)C7OCC(C)O)C(OCC(C)O)C6OCC(C)O)C(OCC(C)O)C5OCC(C)O)C(OCC(C)O)C4OCC(C)O)C(OCC(C)O)C3OCC(C)O (stereo unspecified),.,-5%,.,2%,.,.
COc1ccc(CCNc2cc(C)nc3c(-c4ccccc4)cnn23)cc1OC,0%[46.1 µM],4%,22%,28µM*,8%,?
O=C(COC(=O)c1cccc2ccccc12)Nc1cccnc1Cl,5%[46.1 µM],2%,-11%,16µM*,.,9%
Oc1cc2cc(-c3csc(-c4ccc(F)cc4)n3)ccc2[nH]1,.,0%,.,-5%,.,.
Cc1cc(C)n2nc(C(=O)NCc3ccccc3)nc2n1,-3%,-6%,6%,2%,?,4%
CC1(C)CC(=O)c2sc(NC(=O)CN3CCCCC3)nc2C1,-6%,-1%,2%,16µM*,-3%,1%
Cc1cc(=O)oc2cc(OCC(=O)NCc3ccncc3)ccc12,4%,-3%,2%,22µM*,0%,3%
CC1CCCN(C(=O)COC(=O)Cc2c[nH]c3ccccc23)C1 (stereo unspecified),1%,4%,1%,-3%,.,7%
CSc1ccc(C(=O)N2CCc3c(cnc(C)c3CNC(=O)c3cncs3)C2)cc1,.,-4%,.,.,.,.
CN(C)c1cc(NC(=O)CNC(C)(C)C)c2ccccc2n1,9%,-5%,-11%,4%,-5%,0%
CCCn1cnc2cc(NCc3cccc(OC)c3)ccc21,4%,6%,-2%,28µM*,5%,4%
CC(C)C[C@@H](NC(=O)[C@@H](Cc1ccccc1)NC(=O)c1cnccn1)B(O)O,.,2%,.,.,.,.
COCCn1cc(C(=O)NCCCOC(C)C)c2c3ccccc3n(C)c2c1=O,0%,-1%,30%,32µM*,3%,3%
CCOc1ccc(-c2noc(-c3ccncc3)n2)cc1OCC,-6%,-1%,-1%,-12%,-5%,5%
COc1ccccc1CNC(=O)c1ccc(NS(C)(=O)=O)cc1,1%,0%,-3%,-4%,-1%,1%
CC(NC(=O)c1cc(F)ccc1F)c1nnc2n1CCN(Cc1ccco1)CC2 (stereo unspecified),.,-7%,.,.,.,.
Cc1sc2ccccc2[n+]1Cc1ccccc1,.,1%,.,0%,.,.
CCCCN(C)CCNC(=O)c1cc2c(-c3ccccc3F)nn(C)c2s1,5%,-3%,31%,25µM*,-7%,-11%
COC(=O)c1ccc(C23CC4(C2)[C@H](CN(Cc2ccc(C(F)(F)F)cc2)[C@@H]4c2ccccc2)C3c2ccccc2)cc1 (stereo partly specified),4%,-4%,40µM*,-4%,5%,-14%
Cc1ccc(NCC(O)Cn2cnc3c2c(=O)n(C)c(=O)n3C)cc1 (stereo unspecified),-21%,-3%,-3%,28µM*,-10%,0%
Cc1ccc(S(=O)(=O)N2CCC(C(=O)NCCc3ccccn3)CC2)cc1,6%,-4%,-1%,22µM*,0%,-5%
S=c1[nH]nc(COc2ccccc2)n1/N=C/c1cccc(Cl)c1Cl,-4%,-1%,-5%,-2%,-2%,-3%
Cc1ccc2oc(C(=O)Nc3nnc(C)s3)c(C)c2c1,-1%,-2%,-1%,-1%,3%,6%
CCn1nc(C)c(CNC(=O)c2cc(COc3ccc(F)cc3Cl)on2)c1C,5%,-2%,1.6µM*,1%,0%,4%
Cc1cc2n(n1)C(c1cn(-c3ccccc3)nc1C)Nc1ccccc1-2 (stereo unspecified),-6%,-1%,-6%,2.5µM*,2%,-5%
CCOC(=O)c1[nH]c2ccc(OC)cc2c1NC(=O)CN1CCSCC1,0%,-3%,22%,13µM*,5%,7%
